High-throughput results from PubChem BioAssay.
LmPK inh: blocks Leishmania mexicana pyruvate kinase activity | Q27686 | purified LmPK, Kinase-Glo ATP luminescence, 1 h | Potency, µM (highest dose often 57.5 µM), for the others: top-dose activity change, negative = inhibition, usual class: inhibitors | 290,000 tested, 0.37% active; also: potency is read from the fitted curve at half-maximal effect; % is scaled to controls: 0 for no effect and ±100 for the full control effect
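Kinase-Glo luminescence read after 1 h RT reaction of 0.1 nM LmPK with 0.5 mM PEP and 0.1 mM ADP. Activity scaled between uninhibited and enzyme-free controls.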
NS1 function inh: influenza NS1 inhibition; Potency, µM (doses to about 46.1 µM), for inactives: at the highest dose activity, positive = more growth; 270,000 tested, 0.4% active; AID 2326; calls by dose curve; also: potency is read from the fitted curve at half-maximal effect; actives are rising curves; nearly all actives have a fitted effect of over 50% in size
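S. cerevisiae expressing influenza A NS1, grown in glucose, washed, then diluted 1:100 into pH 6.0 -URA galactose medium with 23 nl compound. Growth recovery read as OD600; NS1-free strain serves as control.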
Shiga inhibitor: blocks Shiga toxin action in Vero cells; Vero cells, Shiga toxin protein synthesis inhibition reporter; inhibition, % at 38.7 µM; 290,000 tested, 9.2% active; AID 2315; in the data active = inhibition mostly above about 28%, no sharp cut-off; inactive = mostly below about 43%; also: 0% is about no effect
Cycloheximide cs: counter-screen for Shiga toxin inhibitors: cycloheximide protein synthesis inhibition; cell reporter, cycloheximide protein synthesis inhibition counterscreen; max response, %; 300,000 tested, 12% active; AID 2314; in the data active = max response mostly above about 13%, no sharp cut-off; inactive = mostly below about 14%; also: read at 38.3 µM for the half of the compounds with a filed dose; 0% is about no effect
Giardia FBPA inh: inhibitors of Giardia lamblia fructose-1,6-bisphosphate aldolase; A8B2U2; purified Giardia FBPA; Potency, µM (doses to about 59.6 µM), for the others: at the highest dose activity, negative = inhibition, most hits filed as inhibitors; 290,000 tested, 0.71% active; AID 2451; also: potency is read from the fitted curve at half-maximal effect; % is scaled to controls: 0 for no effect and ±100 for the full control effect; nearly all actives have a fitted effect of over 55% in size
Target sequence (A8B2U2 whole entry, looked up): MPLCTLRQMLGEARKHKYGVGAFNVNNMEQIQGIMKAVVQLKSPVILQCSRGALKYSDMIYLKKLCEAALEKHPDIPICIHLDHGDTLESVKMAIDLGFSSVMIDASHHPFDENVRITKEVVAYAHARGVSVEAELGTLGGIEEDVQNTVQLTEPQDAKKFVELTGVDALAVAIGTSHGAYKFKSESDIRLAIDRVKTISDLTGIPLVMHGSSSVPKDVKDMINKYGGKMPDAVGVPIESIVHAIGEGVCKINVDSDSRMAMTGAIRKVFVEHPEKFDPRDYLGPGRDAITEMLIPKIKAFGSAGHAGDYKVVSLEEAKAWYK
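40 nM FBPA preincubated 10 min at RT with compound (up to 57.5 uM final), then substrate plus GAPDH/TPI/NAD/arsenate coupling and diaphorase/resazurin added. Fluorescence read after 20 min at RT, 525/598 nm.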
An asterisk follows results filed as active; ? = inconclusive; / = no result given; [ ] = another dose, or the depositor's remark. This is a sample that favours compounds with a hit; in the whole collection about 14% have one here. Unless noted, calls follow the shape of the dose curve; as a rule, active = well fitted curve in the direction sought with a large enough effect; inconclusive = small, poorly fitted or top-dose-only effect, or another doubt; inactive = no such curve, though single readings can be large; an effect the other way counts as inactive or inconclusive.

SMILES | LmPK inh | NS1 function inh | Shiga inhibitor | Cycloheximide cs | Giardia FBPA inh
NS(=O)(=O)c1ccc(NC(=O)C2Cc3ccccc3CN2C(=O)c2ccco2)cc1 (stereo not given) | -1% | 10% | 15 | -6 | -6%
COc1ccc(OCc2cc(C(=O)NCC3CCOCC3)no2)c(Cl)c1 | 0% | -3% | 54* | 51* | -2%
COc1ccccc1OCC(=O)Nc1ccc2c(c1)C(=O)N(CC1CCCO1)C2=O (stereo not given) | -2% | -12% | 24 | 1 | -1%
COc1ccc(C(=O)Nc2nccs2)cc1[N+](=O)[O-] | 0% | -4% | -3 | 27* | 0%
COc1ccc(/C=N/N=C2/CC(C)(C)Cc3n[nH]c(=O)cc32)cc1 | 5% | / | 36* | 19 | ?
O=C(Nc1ccc2nn(-c3ccccc3)nc2c1)c1ccc2c(c1)OCO2 | 4% | -4% | -12 | -1 | -1%
O=C(N/N=C/c1ccccc1O)C(=O)Nc1ccccn1 | -11% | / | 77* | 24* | 14%
CCN1C(=O)c2cccc3c(NC(=O)c4ccc5c(c4)OCCO5)ccc1c23 | 1% | 2% | 10 | 13* | 1%
COc1ccc(C(=O)N2CCC3(CCCN(Cc4ccc(C#N)cc4)C3)CC2)cc1 | / | / | / | / | -1%
COc1cc(/C=C(\C#N)c2ccccn2)ccc1OCc1ccc(Cl)cc1 | 3% | -4% | 38 | 8 | -5%
COc1ccc(C2=Nn3c(nnc3-c3ccccc3O)SC2)c(OC)c1 | / | / | 33 | 10 | -3%
O=C(Nc1ccc(Cc2ccncc2)cc1)c1ccc(Br)o1 | 2% | -49% | 34 | 15* | -10%
NC(=O)Cc1nc(-c2ccc(Br)cc2)cs1 | 0% | 11% | 37* | 21 | 0%
CCNc1ncc2nc(-c3ccc(F)cc3)c(=O)n(CCc3ccccc3)c2n1 | / | / | / | / | 5%
O=Cc1cccn1-c1ccc2ccccc2c1 | -4% | -2% | 42* | 29* | -3%
CC(Oc1ccccc1)C(=O)N=C1SC2CS(=O)(=O)CC2N1c1ccc(F)cc1 (stereo not given) | 10% | 9% | 5 | -1 | /
OC[C@H]1OC(O)(CN2CCOCC2)[C@H](O)[C@@H]1O (stereo not given in full) | / | / | -9 | -1 | 5%
CCN(CC)CCCNC(=O)c1cc(-c2ccc3c(c2)OCO3)on1 | 1% | 6% | 26 | 6 | -1%
Cc1cc(O)c(NC(=O)c2ccc(Br)o2)cc1C | -7% | -10% | 66* | 46* | 4%
COc1ccc2c(Cl)c(C(=O)NCCCn3ccnc3)sc2c1 | -9% | -13% | 39 | 20* | -1%
COc1ccc(C(=O)Nc2nccs2)cc1 | -3% | 0% | / | 29* | 12%
CC#CCN1c2ccccc2[C@]23C[C@@H](C(=O)OC)N(S(=O)(=O)c4ccc(C)cc4)C2=NC(C(=O)OC)=C(C(=O)OC)[C@H]13 | 2%[11.5 µM] | / | / | / | -2%[12.9 µM]
CN(C)S(=O)(=O)c1ccc(Cl)c(NC(=O)CSc2nc3c(cc2C#N)C(=O)CCC3)c1 | 0% | -4% | -9 | -1 | 0%
Cc1ccc(NC2Sc3ccccc3NC2=O)cc1 (stereo not given) | -9% | / | 41* | 22* | -22%
CC1(C)C2CCC1(CS(=O)(=O)NC(CC(=O)O)c1cccc(Br)c1)C(=O)C2 (stereo not given) | 0% | 10% | -11 | 0 | 2%
SMILES | LmPK inh | NS1 function inh | Shiga inhibitor | Cycloheximide cs | Giardia FBPA inh
COc1ccccc1OCC(=O)N/N=C1\CCc2ccccc21 | -2% | -9% | 92* | 38* | 5%
Cc1cnc(NC(=O)CC(C)c2ccccc2)s1 (stereo not given) | -7% | -4% | 60* | 28* | 6%
CN(C(=O)Oc1ccc(C(C)(C)C)cc1)c1ccccc1 | -1% | -8% | 59* | 19* | -11%
Cc1cccc(Sc2ccc([N+](=O)[O-])cn2)c1 | 2% | -8% | 14 | -1 | 13%
CN(CCNC(=O)C1CCCN(c2ncnc3c2nc2n3CCCCC2)C1)Cc1ccccc1 (stereo not given) | 3% | -6% | -6 | -2 | 5%
COc1cc(CNc2ccc3[nH]c(=O)[nH]c3c2)ccc1OCc1ccc(Cl)cc1 | 2% | -2% | 45* | 29* | -8%
O=C(NCCc1ccccc1)c1ccc(CS(=O)Cc2ccc(Cl)cc2)o1 (stereo not given) | 0% | -3% | 25 | 4 | 5%
Cc1coc2cc3oc(=O)c(CC(=O)N[C@@H](CC(C)C)C(=O)O)c(C)c3cc12 | 0% | 4% | -3 | -4 | 3%
CCn1c(SCc2ccccc2Cl)nc2ccccc21 | -3% | -73% | 26 | 35* | -4%
Cc1cc(C)c2sc(NC(=O)c3ccc([N+](=O)[O-])o3)nc2c1 | -3% | -31% | 4 | 1 | ?
O=C(/C=C/c1ccc(Cl)cc1)N(Cc1ccccc1)c1ccccn1 | 0% | -8% | 107* | 21* | -8%
O=C(O)Cc1ccc(C(=O)c2ccc(Cl)cc2)s1 | 0% | -8% | -8 | 8 | 17%
Cc1cnc(NC(=O)C2COc3ccccc3O2)s1 (stereo not given) | ? | -3% | 39 | 13 | -4%
COc1cccc(NC(=O)c2cccnn2)c1 | -3% | -1% | 18 | 21* | -2%
Cc1ccc(NC(=O)CSCC(=O)Nc2ccc(N3CCOCC3)c(Cl)c2)cc1 | 1% | 0% | 41 | 1 | -7%
CCc1ccc(-c2cc3c(=O)n(CC(=O)NCCCN4CCN(CC)CC4)nc(C)n3n2)cc1 | 0% | 5% | 3 | 11 | -2%
O=C(NC1CCCC1)c1ccc(CSCc2ccccc2F)o1 | 7% | -107% | 31 | 31* | -1%
N#C/C(=C\c1ccc(OCc2ccc(Br)cc2)cc1)C(=O)Nc1cccc(C(=O)O)c1 | -2% | -65% | 95* | 23* | 8%
O=C(N/N=C\c1cc2c(cc1[N+](=O)[O-])OCO2)c1cccs1 | -5% | 6% | 20 | 8 | /
CC(C)CN1C(=O)c2ccc(NC(=O)c3ccco3)cc2C1=O | 2% | -35% | 61* | 49* | 0%
O=C(NCCc1ccc(C(F)(F)F)cc1)C1CCC(=O)N(CCCN2CCCC2=O)C1 (stereo not given) | 2% | -20% | 18 | 12* | 5%
CCOC(=O)COc1ccc2c(=O)cc(-c3ccccc3)oc2c1 | 1% | -30% | 19 | 9 | 5%
O=C(c1ccc(Cn2c(=S)[nH]c3ccc(N4CCOCC4)cc3c2=O)cc1)N1CCN(c2ccc(F)cc2)CC1 | -1% | / | 88* | 37* | -2%
O=C(COc1ccccc1)NNc1nc2ccccc2s1 | -2% | 0% | 63* | 34* | 4%
c1ccc2c(c1)oc1c(NCCCn3ccnc3)ncnc12 | -1% | ? | -11 | -4 | -22%
SMILES | LmPK inh | NS1 function inh | Shiga inhibitor | Cycloheximide cs | Giardia FBPA inh
CNC(=O)/C(C#N)=C\c1ccc(CNS(=O)(=O)c2ccccc2)o1 | -2% | 14% | -7 | -1 | 3%
Cc1nn(-c2cc(C)c3ccccc3n2)c2c1C1C(C2)C1(C)C (stereo not given) | 1% | 2% | -3 | -1 | -3%
CCN1C(=O)[C@H]2[C@H]3[C@H](O)[C@H](O)C/C(=N/NC(=O)OCc4ccccc4)[C@H]3CC[C@@H]2C1=O | / | / | / | / | 0%[12.9 µM]
Nn1c(SCc2ccccc2F)nnc1-c1ccccn1 | 1% | 0% | 135* | 33* | 3%
Cc1cccc(N=N/C(=C\O)C(=O)c2cccs2)c1 | -4% | / | 93* | 35* | -5%
CN(CC(=O)Nc1ccc2c(c1)CCC2)CC(=O)Nc1ccccc1Br | 5% | / | -16 | -1 | -6%
